Assay outcomes as filed in PubChem.
An excerpt weighted towards active compounds, which were near 2.5% of everything screened.
Vaccinia Venus: vaccinia inhibition (Venus reporter); Vaccinia virus Venus reporter expression, fluorescence; Potency, µM (highest dose often 36.5 µM), for the others: top-dose activity change, negative = inhibition, actives largely listed as inhibitors; 0.46% of 330,000 active; calls by dose curve; tested in A549 cells; further: nearly all actives have a fitted effect of over 30% in size
VACV mCherry inh: vaccinia inhibition (mCherry reporter); Vaccinia virus mCherry reporter infection, fluorescence; Potency, µM (series often up to 36.5 µM), without a hit: top-dose activity change, negative = inhibition, most hits filed as inhibitors; 0.63% of 310,000 active; AID 720579; calls by dose curve; tested in A549 cells; further: nearly all actives have a fitted effect of over 35% in size
MARV entry inh: Marburg virus entry inhibition. Marburg virus pseudotyped entry inhibition, cell reporter. Potency, µM (doses to about 37.8 µM), for inactives: top-dose activity change, negative = inhibition, usual class: inhibitors. 1.8% of 300,000 active. AID 540276; calls by dose curve; tested in HEK293 cells
LASV entry inh: Lassa virus entry inhibition; AID 540256; Potency, µM (series often up to 37.9 µM), inactives show at the top dose activity change, negative = inhibition, hits mostly inhibitors; Lassa virus pseudotype entry inhibition, cell reporter; 1.2% of 300,000 active; calls by dose curve; tested in HEK293 cells; further: nearly all actives have a fitted effect of over 50% in size
Numbers without * were called inactive; i = inactive; ? = inconclusive; . = no result given; ! = not active in a repeat; [ ] = remark or other dose. On the % scale 0 is the no-effect control and ±100 the full control effect; potency means the concentration at half of the fitted maximal effect.

SMILES	Vaccinia Venus	VACV mCherry inh	MARV entry inh	LASV entry inh
O=C(c1ccccc1)c1cc([N+](=O)[O-])ccc1N1CCCC1	-23%	?	-43%	-9%
COCCn1c(C)cc(C2=NNC(=NC3CC3)SC2)c1C	-4%	i	0.32µM*	0.32µM*
CC#C[C@]1(O)CC[C@H]2C3CCC4=CC(=O)CCC4=C3[C@@H](c3ccc(N(C)C)cc3)C[C@@]21C (stereo partly drawn)	.	.	10µM*	.
COC(=O)C1=C(C)N(Cc2ccco2)C(=O)NC1c1ccco1 (stereo not drawn)	.	.	0%[14.2 µM]	.
OC1CCCCC1/C=N/n1c2c(c3c1CCCC3)CCCC2 (stereo not drawn)	.	.	12%	.
CC(=O)Nc1ccc(S(=O)(=O)N2CCN(C(C)CCc3ccccc3)CC2)cc1 (stereo not drawn)	-29%	-27%	13µM*	16µM*
CC(C)n1cnc2c(N(C)c3ccccc3)nc(N(CCN(C)C)Cc3ccccc3)nc21	13µM*	?	.	.
OC(CCN1CCCCC1)(c1ccccc1)C1C[C@@H]2C=C[C@H]1C2 (stereo partly drawn)	-15%	-4%	.	.
C/C(CCN1CCc2nc(-c3ccccc3)c(-c3ccccc3)cc2C1)=N\O[C@H](C)CN1CCCCc2nc(C)c(C)cc21	.	.	25%[14.2 µM]	.
CC(C)C(NC(=O)c1ccccc1)C(=O)OCc1cc([N+](=O)[O-])cc2c1OCOC2 (stereo not drawn)	-14%	-10%	1%	.
Cc1ccc2nc(-c3ccc(O)c(O)c3)cn2c1	-13%	-4%	?	?
COCCNCCCOc1ccc(Cl)cc1Br	-9%	-14%	.	.
O=C(Nc1ccc(N2CCCCC2)cc1)c1ccc(F)cc1F	-9%	-11%	?	10µM*
O=C(NC1CCN(C(=O)N2c3ccccc3Sc3ccccc32)CC1)c1ccccc1Cl	-25%	-24%	16µM*	-15%
c1ccc(Cn2ccc(-c3cnc(-c4ccccc4)s3)n2)cc1	?	.	?	11µM*
Cc1ccc2nc(N/N=C\c3ccc([N+](=O)[O-])o3)nc(-c3ccccc3)c2c1	-11%	.	10µM*	?
CCN(CC)S(=O)(=O)c1cc(NC(=O)c2ccccc2OCc2c(C)noc2C)ccc1C	-15%	-2%	?	11µM*
COc1ccc(C(=O)C[n+]2ccccc2Cl)cc1	-5%	-14%	.	.
COc1cc(/C=C2\SC(=S)N(CCC(=O)NCCc3ccccc3)C2=O)cc(OC)c1OC	-3%	0%	6%[46.1 µM]	-9%
NC(Cc1cc(O)c(O)cc1O)C(=O)O (stereo not drawn)	-11%	-6%	4µM*	?
CCN(CC)c1ccc(/C=N/NC(=O)c2ccccn2)cc1	-25%	-17%	?	11µM*
CCC(C(=O)Nc1cccc(S(=O)(=O)N(C)c2ccccc2)c1)c1ccccc1 (stereo not drawn)	-20%	-13%	?	11µM*
CC(C)(CO)NC(=O)c1cnn(-c2ncc3c(n2)-c2ccccc2CC3)c1C1CC1	-8%	-14%	.	.
CCCCNC(=O)[C@@H]1CC=C[C@@H]2CCN(Cc3ccc(OC)c(OC)c3)C(=O)[C@@H]21	-7%	i	.	.
NC1=NC(=Nc2ccc(Cl)cc2)c2ccccc21	-10%	-11%	21%	-7%
SMILES	Vaccinia Venus	VACV mCherry inh	MARV entry inh	LASV entry inh
COc1ccc(-c2cc(C3CCN(Cc4ccc([N+](=O)[O-])cc4)CC3)[nH]n2)cc1	-3%	-14%	?	2%
COc1cc(/C=N/N(CCO)C2=NS(=O)(=O)c3ccccc32)cc(OC)c1OC	-17%	i	?	-17%[46.1 µM]
O=C1C2=C(NC(=S)NC2c2ccc(Cl)cc2)NC(c2ccc(Cl)cc2)N1c1ccc(Cl)cc1 (stereo not drawn)	.	.	16µM*	-1%
COc1cc(OC)c(-c2nn3c(-c4ccco4)nnc3s2)cc1OC	?	11µM*	-18%	?
CN(C)c1ccc(/C=C/c2ccnc3c(O)cccc23)cc1	?	10µM*	.	.
COCCNC(=O)C1CCN(C(=O)c2cc3sccc3n2Cc2ccc(Cl)cc2)CC1	-27%	-21%	7.9µM*	.
Cc1cc(C)n([C@@H]2CCCC[C@H]2OC(=O)c2ccccc2)n1	.	.	-7%[46.1 µM]	.
COc1ccccc1N1C(=O)N(C(C)=O)C2C1Nc1ccccc1N2C (stereo not drawn)	9%	?	12µM*	?
Cc1cccc(-n2cnc(C(=O)NNC(=S)Nc3ccc(Cl)cc3)c2)n1	-3%	?	11µM*	?
COc1ccc(NC(=O)CC2C(=O)N(c3ccccc3)C(=O)N2CCc2cccs2)cc1 (stereo not drawn)	-9%	i	-9%	?
COCC(=O)Nc1cc(C(=O)N2CCC(c3ccccc3)CC2)cc2nc(-c3ccccc3)n(C)c12	-2%	i	.	.
Cc1ccc(N/N=C(/Sc2nnnn2-c2ccccc2)C(=O)c2ccccc2)cc1	-17%	-26%	-5%	-5%
CCN(CC)S(=O)(=O)c1ccc(/C=C/C(=O)Nc2ccc(Br)cc2F)cc1	-28%	-13%	6.5µM*	1.6µM*
O[C@H]1CN(Cc2cccs2)[C@@H](c2ccc(Cl)cc2)C[C@H]1n1cc(C2CC2)nn1	.	.	.	-24%[46.1 µM]
COc1cc(OC)c(/C=C/c2nccc3ccccc23)c(OC)c1	-21%	-26%	.	.
CCOC(=O)CCS(=O)(=O)c1nc(-c2ccccc2)cc(C(F)(F)F)n1	?	11µM*	6.3µM*	13µM*
CNC(=O)c1ccccc1NC(=O)c1cccc(S(=O)(=O)N2CCC(C)CC2)c1	?	i[1.46 µM]	?	22µM*
O=C(C1=C(O)CCCC1)N1CCOCC1	.	.	20%[46.1 µM]	.
CC(C)(C)CC(C)(C)N=C1Nc2ccc(Cl)cc2N[C@]12C[C@H]1CCCC(=O)N3CC[C@@H](C2)[C@@H]13	?	-16%	.	.
COC(=O)CC1=C(C(=O)OC)[C@H](c2ccc3c(c2Cl)OCO3)C(C#N)=C(N)O1	.	.	7%	.
O=C(c1cccc(Cl)c1)N1CCC(=O)N([C@H](COCc2ccccc2)Cc2ccccc2)CC1	-6%	1%	.	.
O=C(NC1CCCC1)c1cn(C2CCCN(Cc3ccc4c(c3)OCCO4)C2)nn1 (stereo not drawn)	2%	1%	.	.
CCN1CCN(C(c2ccccn2)c2c(NC(=O)c3ccccc3)sc(C)c2C)CC1 (stereo not drawn)	-20%	?	10µM*	?
O=c1c2c(nc3cc(-c4ccccc4)[nH]n13)CCC2	-21%	.	-21%	4µM*
C(=C\c1ccc2ccccc2n1)/c1ccccc1	?	5µM*	.	.
Cc1nc2ccc(-c3nc4cc(N)ccc4o3)cc2[nH]1	-13%	i	?	?
COCCN1C(=O)NC(c2ccco2)C(C(=O)OC)=C1C (stereo not drawn)	.	.	3%[14.2 µM]	.
COc1cccc(/C=N/NC(=O)c2ccc(-c3ccccc3)cc2)c1O	?	4.5µM*	3.2µM*	5.6µM*
CCc1cccc(CC)c1NC(=S)NCCc1c(C)[nH]c2ccccc12	?	10µM*	?	?
COC(=O)c1c(C)oc2ccc(N(C(=O)c3ccncc3)S(=O)(=O)c3ccc(C)cc3C)cc12	?	-11%	5.6µM*	?
